This is part of a sample that, as a whole, favours compounds with a hit. Of some 79,000 tested, about 15% had one in any assay. Active and inactive are the calls of the source. No stated cut-off is given here; in the data, active means growth inhibition above about 70%; inactive means the rest.
Key:
[1] = NCI Yeast Anticancer Drug Screen. Data for the rad50 strain (AID 155);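 further: 0% = growth of vehicle-only cultures of the same strain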; settings: S. cerevisiae rad50 strain growth inhibition; at 50.0 µM; hits give high values
Outline: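 Growth of the mutant yeast was measured after compound exposure and referenced to vehicle-treated cultures.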

[2] = NCI Yeast Anticancer Drug Screen. Data for the mec2-1 strain (AID 157); settings: S. cerevisiae mec2-1 strain, at 50.0 µM, hits give high values
Outline: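 Using mec2-1 yeast: add compound, measure growth, express inhibition versus vehicle-treated cultures.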

[3] = NCI Yeast Anticancer Drug Screen. Data for the sgs1 mgt1 strain (AID 161);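 further: 0% = growth of cultures given vehicle only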; settings: S. cerevisiae sgs1 mgt1 strain, at 50.0 µM, hits give high values
Outline: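 Growth of a repair-deficient yeast mutant was monitored after compound treatment and expressed as inhibition relative to vehicle-treated cultures.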

[4] = NCI Yeast Anticancer Drug Screen. Data for the cln2 rad14 strain (AID 165);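 further: 0% = growth equal to vehicle treated cultures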; settings: S. cerevisiae cln2 rad14 strain, at 50.0 µM, hits give high values
Outline: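 Yeast strain cln2 rad14, bearing defects in cell cycle control and DNA repair, serves as the test system; values reflect growth inhibition compared with vehicle.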

[5] = NCI Yeast Anticancer Drug Screen. Data for the bub3 strain (AID 167); settings: S. cerevisiae bub3 mutant strain, at 50.0 µM, hits give high values
Outline: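 Whole-cell yeast assay. The mutant strain was incubated with compounds, and growth inhibition was determined by comparison with vehicle-treated cells.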

[6] = NCI Yeast Anticancer Drug Screen. Data for the mlh1 rad18 strain (AID 175); settings: S. cerevisiae mlh1 rad18 strain growth inhibition; at 50.0 µM; hits give high values
Outline: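 Steps: expose repair-defective yeast to compound; measure growth; express inhibition against vehicle-treated controls.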

Measured: growth inhibition

CC(F)C(N)C(=O)O (stereo not drawn)
inactive: [1] -7.9% | [2] -3.65% | [3] -7.75% | [4] -1.7% | [5] -0.1% | [6] -11.9%

c1cnc[c]([Hg][c]2cccnc2)c1
inactive: [1] 40.1% | [2] 56.5% | [3] 37.2% | [6] 53.4%
active: [4] 73.5% | [5] 88.8%

COc1cc(C(=O)OC(C)CC2(c3ccccc3)C(=O)NC(=O)NC2=O)cc(OC)c1OC (stereo not drawn)
inactive: [1] 2.75% | [2] -3.4% | [3] 24.1% | [4] 1.75% | [5] 3.05% | [6] -6.8%

C1CN([PH+](N2CC2)N2CC2)CCO1.C1CN([PH+](N2CC2)N2CC2)CCO1.[I][Pd][I]
inactive: [1] 3.9% | [2] 6.7% | [3] -5.7% | [4] -8.05% | [5] 0% | [6] -4.4%

O=C1NC(=S)NC(=O)C1=Cc1ccc(-c2ccccc2)cc1
inactive: [1] 33.1% | [2] -12% | [3] 16.7% | [4] 15.6% | [5] 13.3% | [6] 15.3%

CC(C)[C@](O)(C(=O)OCC1=CC[N+]2([O-])CC[C@@H](O)[C@@H]12)[C@H](C)O (stereo partly drawn)
inactive: [1] -10.2% | [2] -46.3% | [3] 4.35% | [4] -0.85% | [5] -26.2% | [6] -10.2%

CC(N)CN.CC(N)CN.[Cl-].[O]=[Os+2]=[O] (stereo not drawn)
inactive: [1] -31% | [2] -13.4% | [3] -16.6% | [4] 2.05% | [5] -16.1% | [6] -13.6%

CC(Cl)CN1COc2ccc3ccc4c(c3c2C1)CN(CC(C)Cl)CO4 (stereo not drawn)
inactive: [1] 29.1% | [2] 14.4% | [3] 28.4% | [4] -17.9% | [5] 6% | [6] 34.1%
